# Hits are enriched below; roughly 8.6% of the tested compounds scored in any of these assays.
# MARV entry inh = blocks Marburg virus binding or cell entry; Potency, µM (doses to about 49.2 µM), most hits filed as inhibitors; actives 6.5% (n = 18,000); Marburg virus pseudotype entry/binding inhibition, cell-based
# Lassa entry = blocks Lassa virus binding or cell entry. actives 4.1% (n = 18,000). Potency, µM (top dose mostly 49.2 µM), actives largely listed as inhibitors. AID 720533. Lassa virus pseudotyped entry inhibition, cell-based qHTS
# Numbers stand for hits; – = inactive; ? = inconclusive; · = no result given; ! = not confirmed by another sample; [ ] = another dose, or the depositor's remark. Calls follow the shape of the full dose curve; tested in HEK293 cells.
SMILES,MARV entry inh,Lassa entry
COc1cccc([C@@H]2Oc3ccc(Br)cc3C(=O)[C@@H]2OC(=O)Nc2ccc(OC(F)F)cc2)c1,–[8.59 µM],–[8.59 µM]
CC(C)[C@@H](CO[Si](C)(C)C(C)(C)C)N1CC=CS1(=O)=O,–,–
CCCCCC(=O)N1C[C@H](O)[C@@H](n2cc(-c3ccc(F)cc3)nn2)C[C@H]1c1ccc(C)cc1,?,–
O[C@@H]1C[C@H](c2ccccc2)N(Cc2cccs2)C[C@@H]1n1cc(C2CC2)nn1,–,–
CCCNC(=O)OC[C@H]1O[C@H](CCON=C2C[C@@H](O)[C@@H](O)[C@@H]3[C@H]4C(=O)N(CC)C(=O)[C@@H]4CC[C@H]23)C=C[C@H]1Oc1ccc(OC)cc1,–[8.59 µM],–[8.59 µM]
CN1C2CCC1CC(OC(c1ccccc1)c1ccccc1N)C2 (stereo not drawn),17.8µM,–
O=C(O)c1cc(O)c2c(c1)C(=O)c1cccc(O)c1C2=O,13µM,–
Nc1ccc(/C=C/c2ccc(N)cc2S(=O)(=O)O)c(S(=O)(=O)O)c1,25µM,–
Cc1ccccc1OCC(O)CNCCOc1ccc(C(N)=O)cc1 (stereo not drawn),–,–
CC(C)CON=C1C[C@@H](O)[C@@H](O)[C@@H]2[C@H]3C(=O)N(C[C@@H]4CCCO4)C(=O)[C@@H]3CC[C@@H]12,–[8.59 µM],–[8.59 µM]
C=C1C(=O)OC2C=C(C)CCC=C(C)CCC12 (stereo not drawn),–,–
Cc1ccc2c(Cl)cc(Cl)c(O)c2n1,6.31µM!,?
N#Cc1ccc2c(c1)C[C@]1(c3ccsc3)Oc3c(c(=O)oc4ccc(F)cc34)[C@@H]2O1,–[8.59 µM],–[8.59 µM]
CC(C)C[C@H](NC(=O)[C@H](Cc1ccccc1)NC(=O)c1cnccn1)B(O)O,3.5µM,2.8µM
C=CC[C@@H]1C=C[C@H](ON=C2c3cc(OC)ccc3O[C@H](c3cccc(OC)c3)[C@@H]2O)[C@H](CO)O1,–[8.59 µM],–[8.59 µM]
CCOC(=O)CCN1C(=O)[C@@H]2[C@H]3[C@H](O)[C@H](O)CC(=NNC(=O)OCc4ccc(OC)cc4)[C@H]3CC[C@H]2C1=O,–[8.59 µM],·
CC(C)[C@@H]1NC(=O)[C@@H](Cc2ccccc2)NC(=O)[C@H](CC(=O)O)NC(=O)CNC(=O)[C@H](CCCN=C(N)N)NC1=O,–,–
CO[C@H]1C[C@H](O[C@H]2[C@H](C)O[C@@H](O[C@@H]3/C(C)=C/C[C@@H]4C[C@@H](C[C@]5(C=C[C@H](C)[C@@H](C6CCCCC6)O5)O4)OC(=O)[C@@H]4C=C(C)[C@@H](O)[C@H]5OC/C(=C\C=C\[C@@H]3C)[C@]54O)C[C@@H]2OC)O[C@@H](C)[C@@H]1O,8.91µM,10µM
CC1CC(C)C(=O)[C@H](C(O)CC2CC(=O)NC(=O)C2)C1 (stereo partly drawn),2.5µM,5.6µM
C=C(C)CCN1C(=O)NC(c2cccc(C(F)(F)F)c2)C(C(=O)OC)=C1C (stereo not drawn),–[8.59 µM],–[8.59 µM]
CCN(CC)CCOc1ccc(-c2nc3cc(Cl)ccc3s2)cc1,12.6µM,?
CC(C)C[C@H](NC(=O)CNC(=O)[C@H](Cc1ccc(O)cc1)NC(=O)[C@H](CO)NC(=O)[C@H](Cc1c[nH]c2ccccc12)NC(=O)[C@H](Cc1cnc[nH]1)NC(=O)[C@@H]1CCC(=O)N1)C(=O)N[C@@H](CCCN=C(N)N)C(=O)N1CCC[C@H]1C(=O)NCC(N)=O (stereo in doubt),–,–
CC(C)CN(C[C@@H](O)[C@H](Cc1ccccc1)NC(=O)O[C@@H]1CCOC1)S(=O)(=O)c1ccc(N)cc1,–,–
COc1cccc([C@@H]2Oc3ccc(Br)cc3C(=O)[C@@H]2OC(=O)N[C@H](C)C2CCCCC2)c1,–[8.59 µM],–[8.59 µM]
N#CC(C#N)=C(N)/C(C#N)=C/c1cc(O)c(O)c(O)c1,–,–
SMILES,MARV entry inh,Lassa entry
OC[C@@H]1O[C@H](OC2[C@@H](O)[C@@H](O)C(O)O[C@@H]2CO)[C@H](O)[C@@H](O)[C@@H]1OC1O[C@H](CO)[C@@H](O)[C@H](O)[C@@H]1O (stereo partly drawn),–,–
c1cnc2cc3c(cc2n1)[C@@H]1CNC[C@H]3C1,–,–
COc1ccc(O[C@H]2C=C[C@@H](c3ccccc3)O[C@H]2COC(=O)CCC(C)=NOCC[C@@H]2C=C[C@H](OC(C)=O)[C@@H](COC(C)=O)O2)cc1,–[8.59 µM],–[8.59 µM]
CCN[C@H](C)Cc1cccc(C(F)(F)F)c1,–,–
CC(C)CON=C1C[C@@H](O)[C@@H](O)[C@@H]2[C@H]3C(=O)N(C4CCCCC4)C(=O)[C@@H]3CC[C@H]12,?,–[8.59 µM]
CCOC(=O)c1c(C)n(C)c2ccc(O)cc12,–,–
COc1ccc2cc1Oc1ccc(cc1)C[C@H]1c3c(cc4c(c3Oc3cc5c(cc3OC)CCN(C)[C@@H]5C2)OCO4)CCN1C,1.8µM,?
Cc1cc2c(c(=O)n1Cc1ccccc1)[C@H]1O[C@](c3ccsc3)(Cc3cc(C#N)ccc31)O2,–[8.59 µM],–[8.59 µM]
COC(=O)[C@@]1(C=C2c3ccc(F)cc3[C@@H](OC)[C@@H]2C)[C@@H]2OCCC[C@@H]21,–[8.59 µM],–[8.59 µM]
C=C(C)C1CC23C(=O)[C@]4(C(=O)c5ccccc5)C[C@@]5(C)CCC(CC2C1(C)C)(C4=O)[C@@]35OC (stereo partly drawn),–[8.59 µM],–[8.59 µM]
CN1C(=O)[C@]23CC4=CC=C[C@H](O)[C@H]4N2C(=O)[C@@]1(CO)SS3,1.4µM,2.5µM
O=C(C=Cc1ccccc1)Nc1cccc(C(=O)N2CCCC2)c1,–,–
COC(=O)C1=C(C(=O)OC)[C@@H]2N(C)c3ccccc3[C@@]23CCC(=O)N(Cc2ccc(OC)cc2)C3=N1,–[8.59 µM],–[8.59 µM]
O=C1[C@@H]2[C@H]3[C@H](O)[C@H](O)CC(=NOC[C@@H](O)COCc4ccco4)[C@@H]3CC[C@H]2C(=O)N1C[C@@H]1CCCO1,?,–[8.59 µM]
C=C(C)CN1CC[C@@]23c4c5ccc(O)c4O[C@H]2c2[nH]c4ccccc4c2C[C@]3(O)[C@@H]1C5,22.4µM,?
CC=COC(=O)N[C@@H](c1ccccc1)[C@]1(C(C)=O)CCCC1=O,–[8.59 µM],·
CCOc1ccc2c(-c3ccnc(Nc4cc(OC)cc(C(F)(F)F)c4)n3)cnn2n1,6.28µM,·
CC(C)CC1C(=O)N(Cc2cn(CCC3OCCCO3)nn2)CCS(=O)(=O)N1Cc1ccc(-c2ccc(F)nc2)cc1 (stereo not drawn),?,–
CSc1ccc2c(c1)C(N1CCN(C)CC1)Cc1ccccc1S2 (stereo not drawn),6.31µM,22.4µM!
O=C(CC(=O)c1ccccc1)c1ccccc1,–,–
Oc1ccc2c3c1O[C@H]1c4oc5ccccc5c4C[C@@]4(O)C(C2)N(CC2CC2)CC[C@]314,14µM,?
COC(=O)C1=C(C)NC(C)=C(C(=O)OCCSc2ccccc2)C1C (stereo not drawn),?,12.6µM
COc1cccc(/C=C/C(=O)O)c1C(C)C,–,–
C[C@H]1COc2cccc(F)c2S(=O)(=O)N1,–,–
C#CCN(C[C@H](NC(=O)OC(C)(C)C)C(C)C)S(=O)(=O)c1ccc(Br)cc1F,–,–
SMILES,MARV entry inh,Lassa entry
N#CC(C#N)=Cc1ccc(O)c(O)c1,–,–
O=C(NN=C1C[C@@H](O)[C@H](O)[C@H]2[C@@H]3C(=O)N(C[C@@H]4CCCO4)C(=O)[C@@H]3CC[C@H]12)OCc1ccccc1,–[8.59 µM],·
CSc1ccc2c(c1)[C@H](N1CCN(C)CC1)Cc1ccccc1S2,11.2µM,28.2µM!
CCCCn1c(C)cc2c(c1=O)[C@H]1O[C@](c3ccsc3)(Cc3ccccc31)O2,?,–[8.59 µM]
CCCCc1oc2ccc(NS(C)(=O)=O)cc2c1C(=O)c1ccc(OCCCN(CCCC)CCCC)cc1,6.3µM,13µM
COC(=O)C1=C(C)NC(C)=C(C(=O)O[C@H]2CCN(Cc3ccccc3)C2)[C@H]1c1cccc([N+](=O)[O-])c1,22.4µM,?

# High-throughput results from PubChem BioAssay.
